Source: PubChem (National Center for Advancing Translational Sciences (NCATS))
The list is not random: actives were taken first. Their share in the collection is about 2.1%.
Abeta rescue = A-beta toxicity reversal in yeast. yeast expressing A-beta42, growth rescue, OD600, 48 h; response scale: 0% DMSO, 100% iron-clioquinol control. Potency, µM (highest dose often 46.1 µM), hits mostly activators. 0.063% of 410,000 active; further: nearly all actives have a fitted effect of over 55% in size
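Yeast A-beta toxicity model in growth medium with pinned compounds, 48 h at 30 C; growth read as absorbance at 600 nm. Normalized to FeCl3/clioquinol equimolar mix (positive) and DMSO (negative).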
aSyn rescue = rescues yeast growth from alpha-synuclein toxicity; Yeast expressing alpha-synuclein, growth rescue, BacTiter-Glo, 24 h; Potency, µM (doses to about 46.1 µM), for inactives: at the highest dose growth rescue (activation), hits mostly activators; 0.14% of 370,000 active; further: % of control where 0% means no effect; nearly all actives have a fitted effect of over 65% in size
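Galactose-induced alpha-syn yeast (OD600=0.02, raffinose-pregrown) + pinned cpd, 24 hr, 30 deg C; growth by BacTiter-Glo luminescence. Growth restoration scores as activation.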
FUS yeast rescue = suppressors of FUS proteinopathy in yeast; S. cerevisiae FUS-expressing, growth rescue, OD600, 24 h; 0.24% of 390,000 active; Potency, µM (series often up to 76.6 µM), most hits filed as activators;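 further: plate controls were DMSO vehicle for no effect and reference control for full effect; nearly all actives have a fitted effect of over 55% in size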
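FUS-expressing yeast, raffinose-pregrown, induced in 2% galactose minimal medium at OD 0.005; compounds in a dilution series, 24hr at 30C. Growth restoration read as absorbance at 600 nm. CP55940 positive control, DMSO negative.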
TDP43 rescue = rescues yeast growth from TDP-43 toxicity; TDP-43 expressing yeast growth rescue, BacTiter-Glo, 24 h; Potency, µM (series often up to 46.1 µM), for inactives: at the top dose growth rescue (activation), most hits filed as activators; 1.8% of 410,000 active; AID 652104; further: % of control where 0% means no effect; nearly all actives have a fitted effect of over 50% in size
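Galactose-induced TDP-43 yeast, OD600=0.02, compound pinned; 24 hr, 30 deg C; BacTiter-Glo luminescence for growth. Inhibitors of TDP-43 toxicity read as activators.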
An asterisk follows results filed as active; i = inactive; ? = inconclusive; . = no result shown; [ ] = remark or other dose. The call rests on the fitted dose curve; in most records, active means well fitted curve in the direction sought with a large enough effect; inconclusive means small, poorly fitted or top-dose-only effect, or another doubt; inactive means no such curve, though single readings can be large; an effect the other way counts as inactive or inconclusive. Potency means the concentration at half of the fitted maximal effect.

SMILES	Abeta rescue	aSyn rescue	FUS yeast rescue	TDP43 rescue
COc1cc(F)c(C2=CC(=O)C[C@H](c3ccc(F)cc3)C2)cc1F	i	9%	i	?
Cc1ccc(C)c(NC(=O)c2cnn(-c3ccccc3)c2C)c1	i	-21%	i	?
CCN(CC)C(=O)CSc1nnc(-c2ccc(C(C)(C)C)cc2)n1Cc1ccco1	.	.	i	.
S=c1[nH]c2ccccc2n1Cc1ccccc1	11µM*	11%	i	?
Cc1ccc(C)c(S(=O)(=O)c2nnn3c2nc(Nc2ccc(F)c(Cl)c2)c2sccc23)c1	i	.	i	4%
COc1cccc(C2Nc3ccccc3C(=O)N2Cc2ccccc2)c1 (configuration not stated)	i	3%	i	20%
Nc1ccccc1C(=O)Nc1cccc2ccccc12	i	-3%	i	14µM*
CCOc1ccccc1CNC(=O)c1ccc(Sc2ccc(Cl)cc2)c(NC(C)=O)c1	i	4%	.	13µM*
CC1(C)NC(=O)N(CCCCOc2ccc(Cl)cc2)C1=O	i	11%	i	-13%
Cc1ccccc1NS(=O)(=O)c1cc(C(=O)N2CCCC2)ccc1Cl	i	-1%	.	11%
COc1ccc(Nc2nc(N3CCOCC3)nc(N3CCOCC3)n2)cc1Cl	i	4%	i	16µM*
O=C(Nc1ccccc1)C1=C[C@H](c2csc3ccccc23)C[C@H](OCc2ccc(CO)cc2)O1	i	14%	11µM*	16%
CC(C)CN1C(=O)[C@@]2(CC(=O)N(C)C2c2ccccc2)c2cc(-n3cc(CO)nn3)ccc21 (some centres not stated)	.	.	i	.
COc1cc2c(C#N)c(N3CCc4ccccc4C3)nc(N)c2c(N)n1	i	6%	?	13µM*
O=C(/C=C/c1ccc(Cl)cc1)N1CCN(c2c(Cl)cccc2[N+](=O)[O-])CC1	i	20%	i	11µM*
N=c1nc(N)nc2n1NC(c1ccc(F)cc1)=CS2	i	13µM*	i	11µM*
O=S(=O)(NCc1csc(-c2cccs2)n1)c1ccc(Cl)cc1	i	15%	i	?
CC(Oc1ccccc1)C(=O)Nc1nnc(S(=O)(=O)N2CCCCCC2)s1 (configuration not stated)	i	-21%	i	20µM*
c1ccc(-c2nc(NC3CC3)nc(-n3ccnc3)n2)cc1	i	3%	i	5µM*
Nc1ccccc1SCc1csc(-c2ccc(Cl)cc2)n1	i	-24%	i	13µM*
COC(=O)[C@]12CCCCC=C1N(CCc1ccc(OC)c(OC)c1)C(=O)[C@H](CC(=O)NCc1ccccc1)C2	i	1%	?	0%
Cc1ccc(OCC(=O)Nc2ccc(Cl)cc2)c([N+](=O)[O-])n1	i	2%	i	13µM*
CC[C@H](CCCc1ccc(OC)cc1)CCC(=O)N1CCOCC1	.	.	i	.
CCCCSc1ccc2nc(-c3ccc(C#N)cc3)cn2c1	i	-12%	i	11µM*
O=S(=O)(c1ccccc1)n1ccc2ccccc21	i	1%	i	?
SMILES	Abeta rescue	aSyn rescue	FUS yeast rescue	TDP43 rescue
COc1ccc(OCc2nn3c(-c4ccccc4)nnc3s2)cc1	.	.	i	.
C=CCN1C(=O)[C@@H](CC(=O)NCc2ccccc2)[C@]2(C(=O)OC)CCCCC=C12	.	.	i	.
Cc1ccc2c(c1)C(c1ccccc1)N(C(=O)c1ccc(S(=O)(=O)N3CCCC3)cc1)CC(=O)N2 (configuration not stated)	i	.	25µM*	5%
O=S1(=O)c2ccc(N3CC[C@H](O)C3)cc2O[C@H]2CCN1C2	.	.	i	.
COc1ccc(-c2nc(C)c(CCNC(=O)c3cccc(C)c3)s2)cc1OC	i	-6%	i	22µM*
Nc1cc([N+](=O)[O-])cc2oc(-c3ccccc3)cc12	i	11%	i	35µM*
Cc1ccc(-c2nc(N)s[n+]2-c2ccccc2)cc1	i	10%	.	?
Cn1cnc([N+](=O)[O-])c1S(=O)(=O)Oc1ccccc1	i	-6%	i	13µM*
c1ccc(CNc2ncnc3scc(-c4cccs4)c23)nc1	i	11%	i	18µM*
O=C(CCc1ccccc1-c1ccccc1CCNC(=O)c1ccccc1)NCc1ccccc1	.	.	i	.
COc1cccc2c(=O)c3c(cnn3C)n(C)c12	?	25µM*	i	?
O=C(NCc1ccccc1)OCCCN1C(=O)CCC12CCCCC2	.	.	i	.
Cc1cc(Cl)ccc1NNC(=O)CCc1ccccc1	i	10%	i	13µM*
COc1ccc(OCCn2c(=O)sc3ccccc32)cc1	i	25µM*	i	16µM*
N#Cc1cccc(-c2csc(C(O)(c3ccccc3)C(F)(F)F)n2)c1 (configuration not stated)	13µM*	-50%	i	-80%
O=C(/C=C/c1ccccc1)Nc1sc2c(c1C(=O)O)CCC2	i	0%	i	-25%
O=[N+]([O-])c1ccc(-c2c(-c3ccccc3)ncc3ccc(F)cc23)cc1	i	-24%	i	18µM*
Cc1ccc(NC(=O)C(=O)NNC(=O)c2cccs2)cc1	i	-5%	i	3%
COC(=O)c1cc2oc3ccccc3c2n1Cc1ccccn1	i	-20%	i	13µM*
COC(=O)[C@H](C(C)C)N1CCc2nnn(Cc3ccc(C)cc3)c2-c2cc(F)ccc2S1(=O)=O	.	.	i	.
COc1ccc(OCCCC(=O)Nc2nc(-c3ccccn3)cs2)cc1	?	2%	i	11µM*
COc1ccccc1NC(=O)Cc1ccc(-c2ccccc2)cc1	i	-12%	i	16µM*
COCc1cccc(-c2csc(C(O)c3ccc(F)c(OC)c3)n2)c1 (configuration not stated)	?	10%	i	?
CC1=C2NC(N)=[N+](Cc3ccccc3)CC2n2c(=O)n(-c3ccccc3)c(=O)n2C1 (configuration not stated)	.	.	i	.
COc1ccc(-c2cc(C(=O)NN=C/C(C)=C/c3ccccc3)[nH]n2)cc1	.	.	i	.
SMILES	Abeta rescue	aSyn rescue	FUS yeast rescue	TDP43 rescue
Cc1ccc(/C=C2/NC(=O)N(Cc3ccccc3F)C2=O)s1	i	-11%	i	17%
O=C1C(Br)=Cc2cccc3cccc1c23	i	0%	i	14µM*
Cc1ccc(-n2ncc3c(NCc4ccco4)ncnc32)cc1C	i	0%	i	9%
C=CC[C@H]1c2ccccc2[C@H]2N3N=Cc4ccccc4[C@H]3[C@H](CCCC)C(=O)N2N1C(=O)c1ccccc1	.	.	i	.
O=C1NC[C@H](c2ccccc2)OC(=O)[C@@H](Cc2ccc(F)cc2)CC/C=C/C[C@H]1CC(=O)N(CCO)Cc1ccccc1	i	3%	?	19%
CCOc1ccc(-c2nc(N)ncc2-c2ccc(OC)cc2)c(O)c1	i	17%	.	10%
Cc1ccc2nc(/C(C#N)=C/c3ccc(-c4cccc(Cl)c4)o3)[nH]c2c1	i	.	i	2µM*
